HT1080 IDH1KD tx: HT-1080 IDH1 knockdown cell toxicity (counter line); HT-1080 IDH1 knockdown viability, ATP luminescence, 48 h; Potency, µM (top dose mostly 46.1 µM), usual class: cytotoxic; 2% of 360,000 active
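IDH1KD HT-1080 cells, 750/well, RPMI + 5% FBS; compound pinned after 2 h settling; 48 h, 37 °C; CellTiter-Glo luminescence; % activity normalised to DMSO and no-cell wells; curves fitted, classed by r2 and efficacy.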
SW480 rereplic: DNA re-replication induction in SW480 cells; 1.8% of 340,000 active; SW480 DNA re-replication, Hoechst DNA content imaging, 48 h; Potency, µM (titrated, usually from 46.1 µM), most hits filed as activators; further: nearly all actives have a fitted effect of over 55% in size
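Cells (250 per well) received 23 nL compound or DMSO by pin tool and were kept 48 hr at 37 C, 5% CO2. Nuclei were then stained with Hoechst for 40 min and scanned for DNA content.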
MCF10A rerep: induces DNA re-replication in MCF 10a normal breast cells; MCF 10A DNA re-replication, Hoechst nuclear intensity, 48 h; Potency, µM (doses to about 46.1 µM), hits mostly activators; 2.9% of 350,000 active; further: nearly all actives have a fitted effect of over 50% in size
HT1080NT lethal: kills 2HG-producing HT-1080-NT fibrosarcoma cells; HT-1080-NT fibrosarcoma viability, CellTiter-Glo ATP luminescence, 48 h; Potency, µM (top dose mostly 46.1 µM), most hits filed as cytotoxic; 1.6% of 360,000 active; AID 686970;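 further: NT is the 2HG producing partner of a matched IDH1 knockdown line; nearly all actives have a fitted effect of over 55% in size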
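Read-out is CellTiter-Glo luminescence after 10 minutes at room temperature, following 48 hours' compound treatment of HT-1080-NT cells (750 cells/well, RPMI, 5% FBS, 37 degrees C).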
KB-V1 cytotox: kills drug-selected multidrug resistant KB-V1 cells | KB-V1 MDR cells viability, CellTiter-Glo, 72 h | Potency, µM (titrated, usually from 46.1 µM), hits mostly cytotoxic | 3.4% of 400,000 active | AID 1347076; further: nearly all actives have a fitted effect of over 60% in size
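Luminescent ATP read-out (CellTiter-Glo, 10 min) measures survival of drug-selected KB-V1 MDR cells after 72 h, 37 degrees C compound exposure. Medium: phenol-red-free DMEM, 10% FBS. Values from fitted concentration-response curves.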
KB-3-1 cytotox: KB-3-1 parental cell cytotoxicity; 1.4% of 400,000 active; Potency, µM (titrated, usually from 46.1 µM), usual class: cytotoxic; KB-3-1 viability, CellTiter-Glo ATP luminescence, 72 h; AID 1347075; further: nearly all actives have a fitted effect of over 60% in size
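Cytotoxicity measured as CellTiter-Glo luminescence after 72 h at 37 C. Compound titrations were pinned onto drug-naive KB-3-1 parental adenocarcinoma cells grown in DMEM with 10% FBS, and normalized data fitted to concentration-response curves.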
A number is an active result; n = inactive; u = inconclusive; x = not tested or not shown; [ ] = dose if it differs, or a comment. A selection: hits, their analogues and other compounds. The true share with any hit is near 8%. The call rests on the fitted dose curve; in most records, active means well fitted curve in the direction sought with a large enough effect; inconclusive means small, poorly fitted or top-dose-only effect, or another doubt; inactive means no such curve, though single readings can be large; an effect the other way counts as inactive or inconclusive.

SMILES	HT1080 IDH1KD tx	SW480 rereplic	MCF10A rerep	HT1080NT lethal	KB-V1 cytotox	KB-3-1 cytotox
O=c1c(Cl)c(Nc2cccc(Cl)c2)cnn1-c1nc2ccccc2s1	n	n	n	n	n	u
COC(=O)c1c(C)oc2ccc(N(C(=O)c3ccncc3)S(=O)(=O)c3ccc4ccccc4c3)cc12	u	n	3.26µM	u	u	u
CC(C)C(=O)N1CCN(CCN2C(=O)c3cccc4cccc(c34)C2=O)CC1	n	n	n	n	n	n
CC1CCN(C(=O)COC(=O)c2ccc(Br)o2)CC1	n	n	n	n	n	u
CCc1ccccc1OCC(=O)N(CC)CC(=O)NCc1ccc(F)cc1	n	n	u	n	n	n
Clc1ccccc1CN(Cc1ccccc1)C(c1cccs1)c1nnnn1C1CCCC1 (centres undefined)	n	n[9.22 µM]	n	n	u	u
O=C(Nc1cccc(C(F)(F)F)c1)c1cc2c(=O)c3ccccc3oc2nc1C(F)(F)F	n	n	n	n	21µM	n
CCc1nnc(NS(=O)(=O)c2ccc(N=Cc3c(C)[nH]n(-c4ccc(C)c(C)c4)c3=O)cc2)s1	21µM	n	n	u	u	u
Cc1cc2cc(CCNC(=O)c3ccc(C)c([N+](=O)[O-])c3)c(=O)[nH]c2cc1C	n	n	u	n	6.51µM	n
COc1ccc(C(=O)N2CCN(S(=O)(=O)c3ccc(Cl)cc3)CC2)cc1OC	n	n	n	n	14.6µM	n
CN(C)CCCNc1cc(C(C)(C)C)nc2c(-c3ccccc3)cnn12	u	u	u	21µM	n	n
COc1ccc(-c2cc(NC(C)=O)c3ncc(-c4ccccc4)n3c2)cc1OC	n	x	x	u	n	n
COc1c(Cl)cnn(-c2ccc(Cl)c(Cl)c2)c1=O	u	u	23µM	n	u	n
O=C(Nc1ccc(Cl)cc1)N1CCCN(Cc2ccc(F)cc2)C1	u	u	21µM	u	u	u
Cc1cc2oc(C(=O)Nc3cccc(-c4nc5ccccc5o4)c3)c(C)c2cc1C	x	x	x	x	n	n
CCc1cccc(C)c1NS(=O)(=O)c1cc2[nH]c(=O)c(=O)[nH]c2cc1C	x	x	x	x	u	n
CNc1oc(-c2ccc(OCc3ccccc3)cc2)nc1C#N	n	u	n	n	23µM	n
Cc1nn(-c2ccccc2)c(N2CCCC2)c1/C=N/NC(=O)c1cc(-c2cccnc2)nc2ccccc12	u	u	13µM	n	u	u
CCOc1ccc(NC(=O)Cn2cc(C(=O)c3ccc(CC)cc3)c(=O)c3ccc(C)nc32)cc1	x	x	x	x	n	n
COC(=O)c1c(-c2ccc(N(C)C)cc2)sc2ccc(OC)cc12	n	15µM	u	u	n	n
O=C(Nc1cccc(Cl)c1N1CCCC1)c1ccc([N+](=O)[O-])o1	n	u	u	n	u	u
CCCCN(CC)S(=O)(=O)c1ccc(C(=O)N(CCCN(C)C)c2nc3cc(C)cc(C)c3s2)cc1	u	n	n	21µM	26µM	u
COc1cccc(C(=O)Nc2c(F)c(F)c(F)c(F)c2F)c1	n	n	n	n	u	n
CCN1C(=O)c2cccc3c(S(=O)(=O)N4CCCC4C(=O)O)ccc1c23 (centres undefined)	n	18µM	n	u	n	n
Cn1cc(C(=O)NCCc2ccc(Cl)cc2)c(=O)c2cc(S(=O)(=O)N3CCCCC3)ccc21	x	x	x	x	n	u
Cc1n[nH]c(C)c1CCc1nc2c3ccccc3nc(SCC(=O)Nc3ccc(F)cc3)n2n1	x	x	x	x	n	n
N#C/C(=C/c1ccc(OCc2ccc(C(=O)O)cc2)cc1)C(=O)Nc1ccccc1	n	n	n	n	n	n

High-throughput results (PubChem BioAssay)
